High-throughput results: PubChem, National Center for Advancing Translational Sciences (NCATS)
Shiga toxin inh: A qHTS for Small Molecule Inhibitors of Shiga Toxin. Vero cells, Shiga toxin protein synthesis inhibition reporter. inhibition, % at 38.7 µM. actives 9.2% (n = 290,000); in the data active means inhibition mostly above about 28%, no sharp cut-off; inactive means mostly below about 43%; further: 0% is about no effect
LmPK inh: qHTS Assay for Inhibitors of Leishmania Mexicana Pyruvate Kinase (LmPK); Q27686; purified LmPK, Kinase-Glo ATP luminescence, 1 h; Potency, µM (top dose mostly 57.5 µM), for the others: top-dose activity change, negative = inhibition, hits mostly inhibitors; actives 0.37% (n = 290,000); further: potency means the concentration at half of the fitted maximal effect; on the % scale 0 is the no-effect control and ±100 the full control effect
Target sequence (Q27686 whole entry, looked up): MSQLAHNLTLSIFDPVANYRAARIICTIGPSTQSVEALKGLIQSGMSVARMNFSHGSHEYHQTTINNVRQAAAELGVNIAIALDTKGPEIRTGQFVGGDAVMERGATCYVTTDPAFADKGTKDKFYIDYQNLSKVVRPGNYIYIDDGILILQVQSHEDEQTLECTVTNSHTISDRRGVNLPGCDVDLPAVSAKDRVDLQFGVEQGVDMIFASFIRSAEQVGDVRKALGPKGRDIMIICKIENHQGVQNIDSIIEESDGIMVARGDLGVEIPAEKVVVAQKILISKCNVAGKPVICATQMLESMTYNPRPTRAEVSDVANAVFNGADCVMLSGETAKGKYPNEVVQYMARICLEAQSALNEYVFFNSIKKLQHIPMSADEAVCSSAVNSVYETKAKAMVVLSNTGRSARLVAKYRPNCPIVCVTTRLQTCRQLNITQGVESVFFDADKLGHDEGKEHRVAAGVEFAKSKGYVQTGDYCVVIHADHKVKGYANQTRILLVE
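ATP generated from ADP (0.1 mM) and PEP (0.5 mM) by 0.1 nM LmPK over 1 h at room temperature (pH 7.2 imidazole buffer) was detected by coupled luciferase luminescence. Values were normalized to uninhibited and no-enzyme wells.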
Pf growth 96h: Primary qHTS for delayed death inhibitors of the malarial parasite plastid, 96 hour incubation. P. falciparum luciferase reporter growth, 96 h. Potency, µM (titrated, usually from 28.7 µM), without a hit: at the highest dose activity change, negative = inhibition, hits mostly inhibitors. actives 6.9% (n = 320,000); further: potency means the concentration at half of the fitted maximal effect; on the % scale 0 is the no-effect control and ±100 the full control effect
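Luminescence readout: decreased luciferase signal marks inhibited growth of reporter-expressing P. falciparum in infected red cells (2% hematocrit, 0.05% parasitemia final), exposed to compound two generations (96 h, 37 C, 5% CO2).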
Cycloheximide cs: Cycloheximide Counterscreen for Small Molecule Inhibitors of Shiga Toxin. cell reporter, cycloheximide protein synthesis inhibition counterscreen. max response, %. actives 12% (n = 300,000). AID 2314, 2010; in the data active means max response mostly above about 13%, no sharp cut-off; inactive means mostly below about 14%; further: read at 38.3 µM for the half of the compounds with a filed dose; 0% is about no effect
Pf growth 48h: Primary qHTS for delayed death inhibitors of the malarial parasite plastid, 48 hour incubation | actives 5.9% (n = 310,000) | AID 504832, 2011 | P. falciparum luciferase growth in erythrocytes, 48 h | Potency, µM (top dose mostly 28.7 µM), inactives show at the top dose activity change, negative = inhibition, usual class: inhibitors; further: potency means the concentration at half of the fitted maximal effect; on the % scale 0 is the no-effect control and ±100 the full control effect
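Growth was read as firefly luciferase luminescence after a 48 h, 37 C, 5% CO2 exposure of compounds to reporter-bearing P. falciparum cultures (0.1% parasitemia, 2% hematocrit final) in Albumax-supplemented RPMI 1640.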
* marks the source's active call; other numbers are inactive results; i = inactive; ? = inconclusive; nt = not tested or not shown. Most compounds without a hit are left out; they make up all but 22% or so of the library. Unless noted, the call rests on the fitted dose curve; in most records, active means well fitted inhibition curve with a large enough effect; inconclusive means small, poorly fitted or top-dose-only effect, or another doubt; inactive means no such curve, though single readings can be large or run the other way.

SMILES	Shiga toxin inh	LmPK inh	Pf growth 96h	Cycloheximide cs	Pf growth 48h
Cc1cccn2c(NCc3ccc4c(c3)OCO4)c(-c3ccc(O)cc3)nc12	-12	4%	i	11	4.1µM*
COc1ccccc1N(C)S(=O)(=O)c1ccc(C(=O)N2CCCc3ccccc32)cc1	-1	0%	?	6	13µM*
Cc1ccc(/C=N/NC(=O)c2c(-c3ccccc3)noc2C)o1	-11	1%	-2%	-3	3%
COc1cc(/C=C2/NC(=O)N(c3cccc(Cl)c3)C2=O)ccc1O	23*	2%	?	30	7.4µM*
Cc1cc(NC(=O)c2ccc3c(c2)OCCO3)ccc1NC(=O)c1cc2ccccc2o1	71*	-1%	?	16*	21%
CC[C@H](C)[C@H](NC(=O)[C@H](Cc1ccccc1)NC(=O)[C@H](CC(C)C)NC(=O)[C@H](CCSC)NC(=O)[C@H](CCC(=O)O)NC(=O)[C@H](CCC(=O)O)NC(=O)[C@H](CC(=O)O)NC(=O)[C@H](CO)NC(=O)[C@@H]1CCCN1C(=O)[C@H](CCCCN)NC(=O)[C@@H](N)[C@@H](C)O)C(=O)N[C@@H](Cc1ccc(O)cc1)C(=O)NCC(=O)N[C@@H](Cc1cnc[nH]1)C(=O)N[C@@H](Cc1ccc(O)cc1)C(=O)N[C@@H](CCCCN)C(=O)N[C@@H](CCC(N)=O)C(=O)N[C@@H](C)C(=O)N[C@H](C(=O)N[C@H](C(=O)NCC(=O)N[C@@H](CC(=O)O)C(=O)N[C@H](C(=O)N[C@@H](CC(N)=O)C(=O)N[C@H](C(=O)N[C@@H](CCC(=O)O)C(=O)N[C@@H](CCCNC(=N)N)C(=O)N1CCC[C@H]1C(=O)NCC(=O)N[C@@H](CCSC)C(=O)N[C@@H](CC(C)C)C(=O)N[C@@H](CC(=O)O)C(=O)N[C@@H](Cc1ccccc1)C(=O)N[C@H](C(=O)O)[C@@H](C)O)[C@@H](C)O)[C@@H](C)CC)C(C)C)[C@@H](C)O	2	nt	nt	-9	nt
COC(=O)Cc1cc(=O)[nH]c(Nc2nc3ccccc3o2)n1	31*	4%	32%	17*	11%
COCCNC(=O)C(c1ccccc1C)N(C(=O)Cn1nnc2ccccc21)c1cccnc1 (stereo not drawn)	-10	2%	-25%	-7	-20%
CCN1CCN(c2nc(-c3ccccn3)nc3ccccc23)CC1	26	-1%	?	6	?
O=C(CN1CCSCC1)N/N=C/c1cccc(Cl)c1	11	0%	30%	15*	21%
CSc1nc(NS(=O)(=O)c2ccc(F)cc2F)nn1C	-2	-5%	12%	-3	10%
COc1ccccc1CN(C(=O)CNC(=O)c1ccco1)C(C(=O)NCC1CCCO1)c1ccc(OC)c(OC)c1 (stereo not drawn)	-3	9%	?	2	0%
CCOCCCNC(=O)CCN1C(=O)c2ccccc2Sc2ncccc21	-2	1%	?	-2	nt
Cc1ccc(S(=O)(=O)NCCC(=O)NC2CCC(C)CC2)cc1 (stereo not drawn)	nt	nt	?	nt	-3%
COc1ccc2nc(SCc3ccccc3C)nc(C)c2c1	0	1%	?	12*	20%
COc1ccc(OC)c(/C=C/C(=O)OCC(=O)NCc2cccs2)c1	nt	nt	?	nt	-18%
COc1cc2ccccc2cc1C(=O)OCc1nc2ccsc2c(=O)[nH]1	nt	nt	-16%	nt	10%
CCn1nc(C(=O)OCC(=O)N(CCC#N)c2ccccc2)c2ccccc2c1=O	nt	nt	-21%	nt	-20%
Cc1cc(C)c(C(=O)N2CCCC(N3CCN(c4ccc(F)cc4)CC3)C2)o1 (stereo not drawn)	-1	4%	7%	7	?
COC(=O)CN(C)C(=O)c1ccc(OC2CCN(S(=O)(=O)N(C)C)CC2)cc1	33*	1%	?	21*	13%
NC(=O)c1oc2ccccc2c1NC(=O)c1ccccc1	-9	0%	?	-1	nt
CCOC(=O)c1c(NC(=O)c2ccccc2C(=O)O)sc2c1CCCC2	-10	1%	223%	-1	-8%
COc1ccc(C(CNC(=O)c2oc3cc(Br)ccc3c2C)N2CCCCC2)cc1 (stereo not drawn)	-4	-1%	22%	-1	?
CC(C)c1ccc(NC2CCCN(C(=O)c3cccs3)C2)cc1 (stereo not drawn)	23*	5%	-28%	32*	6%
Cc1c(NC(=O)COc2c(F)c(F)c(F)c(F)c2F)c(=O)n(-c2ccccc2)n1C	-6	6%	5%	6	-5%
SMILES	Shiga toxin inh	LmPK inh	Pf growth 96h	Cycloheximide cs	Pf growth 48h
Cc1ccc2c(c1)c(/C=C/c1cc[n+](C)cc1)c(C)n2C	-9	3%	0.47µM*	0	0.93µM*
Cc1ccc2oc(-c3ccccc3)nc2c1	70*	16µM*	nt	45*	130%
COc1ccc(CCC(C(O)C(F)(F)F)S(=O)c2ccccc2)cc1 (stereo not drawn)	-2	8%	2.1µM*	-1	?
NC(=O)C1=C[C@@H](c2ccc(C(F)(F)F)cc2)C[C@@H](OCCCCO)O1	-11	6%	13%	7	11%
O=C1N/C(=N/Nc2ccccc2)S/C1=C\c1ccccc1	37	-27%	?	22*	?
N#C/C(=C1/CCCCCN1)c1nc2ccccc2[nH]1	44*	4%	-9%	122*	20%
CCOc1ccc(CCNC(=O)COC(=O)c2cc(OC)c(OC)cc2[N+](=O)[O-])cc1OCC	nt	nt	?	nt	15µM*
COc1ccc(-n2nc3ccc(N)cc3n2)cc1Cl	nt	-4%	29%	28*	57%
Cn1c(=O)n(Cc2ccc(Cl)cc2)c2ccccc21	-12	1%	nt	-2	3%
Cc1c(C(=O)NCc2ccc3c(c2)OCO3)cccc1[N+](=O)[O-]	-3	5%	290%	-1	19%
CCc1noc(C)c1C(=O)Nc1ccc(C(F)(F)F)cc1	-17	0%	37%	-4	-1%
CC(C)c1ccc(NC2CCCN(C(=O)CCN3Cc4ccccc4C3=O)C2)cc1 (stereo not drawn)	-3	-1%	1.9µM*	3	-18%
Cc1ccc(OCC(=O)N(c2ccccn2)C2CCCCC2)c(C)c1	8	5%	7.4µM*	1	?
O=C1[C@H]2[C@@H](c3ccc(F)cc3)N3C(=O)N(c4cccc(Cl)c4)C(=O)[C@@]3(Cc3ccc(Cl)cc3)[C@H]2C(=O)N1C1CCCCC1	-3	0%	5.2µM*	-2	4.7µM*
N#Cc1c(N)sc2c1CCN(CCc1ccccc1)C2	11	1%	79%	-2	10µM*
O=C(NN1C(=O)c2ccccc2C1=O)c1ccncc1	7	-3%	11%	-1	11%
CCCCN1C(=S)NC[C@@H]1Cc1ccc(O)cc1	-6	1%	-10%	7.2*	-1%
Cc1ccc(/C=N/NC(=O)c2c[nH]c3ccccc23)s1	77*	0%	3%	30*	47%
O=C(NCC1CCCO1)c1cc(-c2ccc(Cl)cc2Cl)on1 (stereo not drawn)	75*	2%	226%	52*	124%
CCOC(=O)C1=C(C)N(c2ccc(C)c(C)c2)C(=O)/C1=C\c1ccco1	17	0%	?	-3	1%
C=CCc1cccc(CNc2cnc3ccccc3c2)c1O	20*	-1%	-3%	17*	?
Cc1cc(/C=C2/NC(=O)N(Cc3ccccc3F)C2=O)c(C)n1-c1ccccn1	3	1%	?	-1	9.3µM*
N#Cc1ccccc1NC1=CC(=O)CCC1	-14	-1%	-9%	10	11%
CCc1ccc(OCC(=O)NC(C)(C)C)cc1	44*	-4%	45%	23*	43%
COc1ccccc1OCC(=O)N/N=C/C=C/c1ccc([N+](=O)[O-])o1	13	-1%	1.5µM*	19*	4.1µM*
